PubChem BioAssay (Tox21)
Unmarked numbers belong to inactive results. Records with an inconclusive call do not appear. A call without a number means that no potency is given here. Active and inactive are the calls of the source. Unless noted, calls follow the shape of the full dose curve.

Columns and labels:
[1] = Nuclear factor erythroid 2-related factor 2/antioxidant responsive element (Nrf2/ARE) small molecule agonists: qHTS cell viability counter screen in human keratinocytes (AID 1919968; active = well fitted curve in the direction sought with a large enough effect in the repeat runs; an effect the other way counts as inactive or inconclusive; also: nearly all actives have a fitted effect of over 55% in size; also: potency is read from the fitted curve at half-maximal effect)
Outline: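 KeratinoSens HaCaT cells, 1,500/well, preincubated 5 h, then exposed to compounds in DMSO for 23 h at 37 C/5% CO2. Viability read as CellTiter-Fluor fluorescence after 1 h, in the same wells as the ARE-luciferase read.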

[2] = Nuclear factor erythroid 2-related factor 2/antioxidant responsive element (Nrf2/ARE) small molecule agonists: luciferase reporter gene qHTS assay in human keratinocytes (AID 1919969); also: nearly all actives have a fitted effect of over 35% in size
[3] = target: Gonadotropin-releasing hormone receptor (Homo sapiens) (UniProt P30968); experiment: Human gonadotropin-releasing hormone receptor (GnRHR) small molecule agonists, calcium flux assay in GnRHR-HEK293 cells (AID 1920063); also: nearly all actives have a fitted effect of over 35% in size; also: potency is read from the fitted curve at half-maximal effect
Sequence of Gonadotropin-releasing hormone receptor (Homo sapiens) (P30968 whole entry, looked up): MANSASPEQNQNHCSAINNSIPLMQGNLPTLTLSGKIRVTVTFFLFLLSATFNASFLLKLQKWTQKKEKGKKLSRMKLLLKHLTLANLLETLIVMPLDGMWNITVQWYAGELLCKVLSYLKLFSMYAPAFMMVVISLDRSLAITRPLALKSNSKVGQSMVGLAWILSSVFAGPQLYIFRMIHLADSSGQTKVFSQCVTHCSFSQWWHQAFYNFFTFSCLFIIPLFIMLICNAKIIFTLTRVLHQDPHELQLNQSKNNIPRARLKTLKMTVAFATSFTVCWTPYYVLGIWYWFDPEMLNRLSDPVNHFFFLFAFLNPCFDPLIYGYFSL
Outline: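 HEK293 cells stably expressing human GnRHR were dye-loaded for 1 h at 37 C. Compound was added in agonist mode and fluorescence (Ex/Em 480/540) recorded kinetically for 3 min. Fifteen concentrations, triplicates.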

[4] = target: KiSS-1 receptor (Homo sapiens) (UniProt Q969F8); experiment: Human kisspeptin (KISS1R) small molecule agonists, calcium flux assay in KISS1R-HEK293 cells (AID 1920064; active = well fitted curve in the direction sought with a large enough effect in the repeat runs; an effect the other way counts as inactive or inconclusive)
Sequence of KiSS-1 receptor (Homo sapiens) (Q969F8 whole entry, looked up): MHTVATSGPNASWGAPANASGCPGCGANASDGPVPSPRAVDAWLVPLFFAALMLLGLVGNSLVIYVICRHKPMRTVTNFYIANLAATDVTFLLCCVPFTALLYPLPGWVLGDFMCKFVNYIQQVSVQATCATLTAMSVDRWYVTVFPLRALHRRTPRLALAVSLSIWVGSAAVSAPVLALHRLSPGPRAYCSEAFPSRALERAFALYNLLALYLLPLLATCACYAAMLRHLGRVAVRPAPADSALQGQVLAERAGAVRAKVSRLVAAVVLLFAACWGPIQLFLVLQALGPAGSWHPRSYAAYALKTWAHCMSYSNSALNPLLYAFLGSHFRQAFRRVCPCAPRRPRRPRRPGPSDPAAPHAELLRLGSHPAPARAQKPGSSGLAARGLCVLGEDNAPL
Outline: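 HEK293 cells stably expressing human KISS1R were loaded with calcium dye for 1 h at 37 C, then given compound; fluorescence (Ex/Em 480/540) was read kinetically for 3 min. Fifteen concentrations, triplicate.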

[5] = G protein-coupled receptor (GPCR) small molecule agonists, calcium flux assay: HEK293 wild type cell line counter screen (AID 1920065)
Outline: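 Wild-type HEK293 cells plated 18 h, loaded with calcium dye 1 h at 37 C, then compounds added in agonist mode (ATP as positive control). Kinetic fluorescence Ex/Em 480/540 recorded 3 min at 1 sec intervals; 15 concentrations, triplicate.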

[6] = p53 small molecule agonists, cell-based qHTS assay with rat liver microsomes (AID 1963578)
Outline: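 Agonist mode in p53RE-bla reporter cells, with compounds co-incubated 16 h at 37 C alongside 0.5 mg/mL rat liver microsomes and 0.5 mg/mL NADPH (final), followed by a 2 h LiveBLAzer detection step.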

[7] = p53 small molecule agonists, cell-based qHTS assay with rat liver microsomes: qHTS cell viability counter screen (AID 1963580); also: nearly all actives have a fitted effect of over 45% in size
Outline: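 p53RE-bla HCT-116 cells were exposed 16 h at 37 C to compounds with rat liver microsomes (0.5 mg/mL) and NADPH (0.5 mg/mL). Viability was measured in the same wells as ATP content by CellTiter-Glo luminescence.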

[8] = p53 small molecule agonists, cell-based qHTS assay: qHTS cell viability counter screen (AID 1963581); also: nearly all actives have a fitted effect of over 45% in size
Outline: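 p53RE-bla HCT-116 cells, compounds added 5 h after plating and incubated 16 h at 37 C. Cytotoxicity measured in the same wells as intracellular ATP by CellTiter-Glo luminescence after 30 min at room temperature.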

[9] = p53 small molecule agonists, cell-based qHTS assay (AID 1963582; active = well fitted activation curve with a large enough effect in the signal ratio in the repeat runs, not every such curve was filed as active; the % refers to the signal ratio)
Outline: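 p53RE-bla reporter cells, compounds added in DMSO after 5 h plating, incubated 16 h at 37 C. Beta-lactamase read via 2 h room-temperature LiveBLAzer B/G FRET substrate, fluorescence intensity.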

[10] = target: 5-hydroxytryptamine receptor 2A (Homo sapiens) (UniProt P28223); experiment: 5-hydroxytryptamine receptor 2A (HTR2A) small molecule antagonists, cell-based qHTS assay (AID 1963586); also: nearly all actives have a fitted effect of over 45% in size
Sequence of 5-hydroxytryptamine receptor 2A (Homo sapiens) (P28223 whole entry, looked up): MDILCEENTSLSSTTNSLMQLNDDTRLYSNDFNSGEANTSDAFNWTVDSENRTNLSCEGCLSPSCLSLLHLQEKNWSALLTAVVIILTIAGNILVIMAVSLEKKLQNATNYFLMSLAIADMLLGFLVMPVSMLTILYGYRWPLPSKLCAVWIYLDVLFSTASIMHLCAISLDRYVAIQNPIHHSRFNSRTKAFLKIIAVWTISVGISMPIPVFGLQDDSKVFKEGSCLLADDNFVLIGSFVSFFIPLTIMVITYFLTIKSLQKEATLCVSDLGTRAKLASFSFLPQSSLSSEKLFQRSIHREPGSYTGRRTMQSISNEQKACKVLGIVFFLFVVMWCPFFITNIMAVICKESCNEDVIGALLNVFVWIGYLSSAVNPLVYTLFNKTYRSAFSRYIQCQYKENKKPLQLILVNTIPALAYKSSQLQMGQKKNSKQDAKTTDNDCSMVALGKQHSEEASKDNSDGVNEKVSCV
Outline: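 Antagonist-mode intracellular calcium assay: DOI (4 nM) added after 5 min compound pre-incubation at room temperature to dye-loaded HTR2A-CHO cells. Fluorescence followed for 3 min, sampled every second.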

[11] = target: 5-hydroxytryptamine receptor 2A (Homo sapiens) (UniProt P28223); experiment: 5-hydroxytryptamine receptor 2A (HTR2A) small molecule agonists, cell-based qHTS assay (AID 1963587); also: nearly all actives have a fitted effect of over 30% in size
Outline: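 CHO cells stably expressing human HTR2A, plated 18 h, loaded with calcium dye 1 h at 37 C. Agonist mode: compounds added and intracellular calcium fluorescence recorded kinetically for 2 min at 1 sec intervals.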

[12] = target: Muscarinic acetylcholine receptor M1 (Homo sapiens) (UniProt P11229); experiment: Cholinergic receptor muscarinic 1 (CHRM1) small molecule agonists, cell-based qHTS assay (AID 1963589); also: nearly all actives have a fitted effect of over 35% in size
Sequence of Muscarinic acetylcholine receptor M1 (Homo sapiens) (P11229 whole entry, looked up): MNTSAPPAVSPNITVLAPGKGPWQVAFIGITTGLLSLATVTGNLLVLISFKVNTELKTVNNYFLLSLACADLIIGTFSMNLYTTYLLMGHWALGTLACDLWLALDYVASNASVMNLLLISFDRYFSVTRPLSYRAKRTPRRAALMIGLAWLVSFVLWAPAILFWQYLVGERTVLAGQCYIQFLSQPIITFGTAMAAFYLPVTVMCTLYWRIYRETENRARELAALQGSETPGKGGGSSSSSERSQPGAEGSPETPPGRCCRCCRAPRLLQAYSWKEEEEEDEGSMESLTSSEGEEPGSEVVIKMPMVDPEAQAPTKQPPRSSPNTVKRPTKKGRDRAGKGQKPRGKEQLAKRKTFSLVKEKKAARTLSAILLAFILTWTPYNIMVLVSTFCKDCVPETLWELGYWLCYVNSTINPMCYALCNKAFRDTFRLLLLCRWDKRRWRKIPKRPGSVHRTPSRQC
Outline: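 CHO cells stably expressing human CHRM1 were loaded with calcium dye for 1 h at 37 C, then compound was added in agonist mode. Intracellular calcium fluorescence was followed kinetically at 1 s intervals. Fifteen concentrations were tested in three independent runs.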

[13] = cAMP Responsive Elements (CRE) small molecule agonists, cell-based qHTS assay (AID 1963590)
Outline: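 CRE-bla HEK 293T cells, 2,000/well in DMEM with 10% dialyzed FBS and 25 mM HEPES, pre-incubated 18 h at 37 C, then exposed to compound 3 h at 37 C. Beta-lactamase reporter read with LiveBLAzer B/G FRET substrate after 2 h at room temperature.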

[14] = cAMP Responsive Elements (CRE) small molecule antagonists, cell-based qHTS assay (AID 1963591; active = well fitted inhibition curve with a large enough effect in the signal ratio in the repeat runs, not every such curve was filed as active; the % refers to the signal ratio)
Outline: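 CRE-bla HEK293T cells plated 18 h, then given compound plus NKH477 at 0.25 uM final for 3 h at 37C. Beta-lactamase reporter read with LiveBLAzer B/G FRET substrate after 2 h at room temperature.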

[15] = target: Beta-2 adrenergic receptor (Homo sapiens) (UniProt P07550); experiment: Adrenergic beta2 receptor (ADRB2) small molecule antagonists, cell-based qHTS assay (AID 1963592); also: series mostly up to about 92 µM; nearly all actives have a fitted effect of over 50% in size
Sequence of Beta-2 adrenergic receptor (Homo sapiens) (P07550 whole entry, looked up): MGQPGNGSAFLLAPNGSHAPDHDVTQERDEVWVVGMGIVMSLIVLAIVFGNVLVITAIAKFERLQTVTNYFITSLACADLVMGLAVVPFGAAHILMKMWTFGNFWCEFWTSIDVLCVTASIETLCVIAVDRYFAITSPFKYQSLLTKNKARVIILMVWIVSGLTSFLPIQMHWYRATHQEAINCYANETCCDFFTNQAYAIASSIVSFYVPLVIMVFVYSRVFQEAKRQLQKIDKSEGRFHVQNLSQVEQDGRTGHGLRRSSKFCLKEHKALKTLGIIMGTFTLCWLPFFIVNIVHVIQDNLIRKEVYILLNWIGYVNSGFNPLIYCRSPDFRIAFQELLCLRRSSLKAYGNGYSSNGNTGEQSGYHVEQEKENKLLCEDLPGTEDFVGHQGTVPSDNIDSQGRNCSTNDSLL
Outline: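 Cells (CHO, stable ADRB2 overexpression) incubated 18-20hr at 37C; compounds added from DMSO; agonist mix (1nM isoproterenol, 100uM IBMX, 25uM Ro-20-1724) added; 0.5hr RT; d2-cAMP and anti-cAMP-cryptate added; 1hr RT; 665/615 nm read.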

[16] = target: D(2) dopamine receptor (Homo sapiens) (UniProt P14416); experiment: Dopamine D2 receptor (DRD2) small molecule agonists, cell-based qHTS assay (AID 1963594); also: nearly all actives have a fitted effect of over 35% in size
Sequence of D(2) dopamine receptor (Homo sapiens) (P14416 whole entry, looked up): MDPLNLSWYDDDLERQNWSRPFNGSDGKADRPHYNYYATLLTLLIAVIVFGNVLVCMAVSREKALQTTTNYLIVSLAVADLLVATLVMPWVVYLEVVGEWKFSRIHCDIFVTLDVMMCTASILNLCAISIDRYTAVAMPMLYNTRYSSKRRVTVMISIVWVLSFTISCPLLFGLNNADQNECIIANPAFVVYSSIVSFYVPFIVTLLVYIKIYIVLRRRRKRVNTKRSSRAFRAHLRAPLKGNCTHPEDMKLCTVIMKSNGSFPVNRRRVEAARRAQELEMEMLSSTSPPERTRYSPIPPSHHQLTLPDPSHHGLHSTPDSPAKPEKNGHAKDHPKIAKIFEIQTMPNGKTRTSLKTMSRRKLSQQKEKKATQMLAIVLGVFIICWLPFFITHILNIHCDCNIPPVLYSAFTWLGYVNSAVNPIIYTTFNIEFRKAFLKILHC
Outline: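 HEK293 cells stably expressing human DRD2, pre-treated with PDE inhibitor Ro20-1724 (0.1 mM final) and compound 10 min at room temperature, then stimulated with NKH477 (200nM […]) for 30 min. cAMP read by HTRF (665/620 nm).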

[17] = target: D(2) dopamine receptor (Homo sapiens) (UniProt P14416); experiment: Dopamine D2 receptor (DRD2) small molecule antagonists, cell-based qHTS assay (AID 1963595; active = well fitted inhibition curve with a large enough effect in the signal ratio in the repeat runs, with a control signal flat; the % refers to the signal ratio; also: potency is read from the fitted curve at half-maximal effect)
Outline: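 Antagonism was scored as restored cAMP in HEK293-DRD2 cells. These cells were stimulated with 200 nM NKH477 and 12 nM quinpirole for 30 min at room temperature, in the presence of 0.1 mM Ro20-1724.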

[18] = p53 small molecule agonists, cell-based qHTS assay with human liver microsomes: qHTS cell viability counter screen (AID 1963579); also: nearly all actives have a fitted effect of over 45% in size; also: potency is read from the fitted curve at half-maximal effect
Outline: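 Metabolically activated exposure: compounds, human liver microsomes and NADPH (0.5 mg/mL final apiece) were added to p53RE-bla cells seeded 5 h earlier, left 16 h at 37 C, and then assessed for viability by CellTiter-Glo luminescence.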

[19] = target: Muscarinic acetylcholine receptor M1 (Homo sapiens) (UniProt P11229); experiment: Cholinergic receptor muscarinic 1 (CHRM1) small molecule antagonists, cell-based qHTS assay (AID 1963588); also: nearly all actives have a fitted effect of over 40% in size
Outline: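 CHRM1-CHO calcium-flux assay, antagonist mode. Cells were seeded 18 h, dye-loaded 1 h at 37 C and given compound for 5 min at RT, then acetylcholine was added at 50nM. FDSS fluorescence was read 3 min; 15 concentrations, three runs.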

Compound	Potency [1]	Potency [2]	Potency [3]	outcome [4]	outcome [5]	Potency [6]	Potency [7]	Potency [8]	Potency [9]	Potency [10]	Potency [11]	Potency [12]	Potency [13]	Potency [14]	Potency [15]	Potency [16]	Potency [17]	Potency [18]	Potency [19]
OCC(CO)(CO)COCC(CO)(CO)CO	inactive	inactive	inactive	inactive	inactive	inactive	inactive	inactive	inactive	inactive	inactive	inactive	inactive	inactive	inactive	inactive	inactive	–	–
C=COCC1CCC(CO)CC1 (centres undefined)	inactive	inactive	inactive	inactive	inactive	inactive	inactive	–	inactive	inactive	inactive	inactive	inactive	–	inactive	inactive	inactive	inactive	inactive
CC(O)COC(C)(C)C (centres undefined)	inactive	inactive	inactive	inactive	inactive	inactive	inactive	inactive	inactive	inactive	inactive	inactive	inactive	inactive	inactive	inactive	inactive	–	–
CC(=O)Nc1cc(S(=O)(=O)O)cc2cc(S(=O)(=O)O)c(N=Nc3ccccc3)c(O)c12	27.3 µM (active)	inactive	inactive	inactive	inactive	inactive	inactive	inactive	inactive	inactive	inactive	–	inactive	inactive	–	inactive	–	–	inactive
Cc1ccc(C(=O)Oc2ccc(C(O)CNC(C)(C)C)cc2OC(=O)c2ccc(C)cc2)cc1 (centres undefined)	inactive	inactive	53.5 nM (active)	inactive	inactive	inactive	–	inactive	–	inactive	–	inactive	–	–	–	inactive	841 nM (active)	397 nM (active)	inactive
CC(=O)[C@@]1(O)CC[C@H]2[C@@H]3C[C@H](C)C4=CC(=O)CC[C@]4(C)[C@H]3CC[C@@]21C	inactive	inactive	inactive	inactive	inactive	inactive	–	inactive	inactive	–	–	–	–	–	inactive	inactive	inactive	inactive	–
Cc1cccc(C(=O)O)c1[N+](=O)[O-]	inactive	inactive	inactive	inactive	inactive	inactive	–	inactive	inactive	inactive	inactive	inactive	inactive	inactive	inactive	–	inactive	inactive	inactive
O=C(O)COCC(=O)O	inactive	inactive	inactive	inactive	inactive	inactive	inactive	inactive	inactive	inactive	inactive	–	inactive	–	inactive	inactive	inactive	–	inactive
